Assay outcomes from PubChem.
Most compounds without a hit are left out; they make up all but 12% or so of the library.
Sfp PPTase inh – inhibitors of Bacillus subtilis Sfp phosphopantetheinyl transferase. actives 3.5% (n = 310,000). Potency, µM, without a hit: largest response in the series, negative = inhibition, hits mostly inhibitors. Biochemical Sfp PPTase activity, qHTS;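 note: the enzyme is Sfp with the accession as filed and its product quenches rhodamine fluorescence; 0% = enzyme reaction without inhibitor and -100% = no enzyme wells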
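Compounds were incubated with enzyme (final 15 nM) for 15 min at room temperature before substrate addition started the reaction. Fluorescence at 525 nm excitation, 598 nm emission was recorded immediately and after 30 minutes.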
HP1b binding inh – HP1-beta chromodomain-methylated histone interaction inhibition | P83916 | Potency, µM (titrated, usually from 114 µM), for inactives: at the top dose activity change, negative = inhibition, hits mostly inhibitors | actives 0.56% (n = 390,000) | AlphaScreen HP1-beta / biotin-H3K9me3 peptide binding; note: nearly all actives have a fitted effect of over 70% in size
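HP1-beta protein (50 nM final) preincubated 30 min at room temperature with biotinylated H3(1-18)K9me3 peptide (50 nM) in PBS pH 7.4, 0.01% Tween-20, then compound added for 30 min. AlphaScreen streptavidin donor/nickel chelate acceptor beads (10 ug/mL final), 30 min dark, luminescence read.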
G9a inh – inhibitors of human histone lysine methyltransferase G9a | Potency, µM (titrated, usually from 102 µM), without a hit: top-dose activity, negative = inhibition, actives largely listed as inhibitors | Q96KQ7 | G9a H3K9 monomethylation, AlphaScreen, 2 h | AID 504332 | actives 8.8% (n = 350,000); note: % is set by controls: 0 for no effect and ±100 for the full control effect; nearly all actives have a fitted effect of over 75% in size
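Chemiluminescent proximity detection of H3K9 monomethylation, read after 10 min bead incubation in the dark. Reaction: 20 nM G9a, 500 nM biotin-H3K9 peptide, 20 uM SAM cofactor, 2 h, room temperature, following 15 min enzyme-compound preincubation.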
JMJD2A Tudor inh – JMJD2A Tudor domain (human) inhibition; AID 504339; actives 4.4% (n = 390,000); Potency, µM (highest dose often 114 µM), inactives show top-dose activity change, negative = inhibition, hits mostly inhibitors; AlphaScreen JMJD2A-Tudor / H3K4me3 peptide binding; note: % is set by controls: 0 for no effect and ±100 for the full control effect; nearly all actives have a fitted effect of over 50% in size
BAZ2B inh – BAZ2B (human) inhibition. actives 4.4% (n = 360,000). AID 504333. AlphaScreen BAZ2B-H3K14Ac peptide displacement. Potency, µM (titrated, usually from 114 µM), for the others: top-dose activity change, negative = inhibition, actives largely listed as inhibitors. Q9UIF8; note: % is set by controls: 0 for no effect and ±100 for the full control effect; nearly all actives have a fitted effect of over 60% in size
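BAZ2B 50 nM plus b-H3(5-23)K14Ac 50 nM, PBS pH 7.4/0.01% Tween-20, 30 min RT; compound added (max 110 uM), 30 min RT; streptavidin donor/Ni-chelate acceptor beads 10 ug/mL final, 20 min dark; AlphaScreen read.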
L3MBTL1 inh – inhibitors of human L3MBTL1; Q9Y468; AlphaScreen L3MBTL1–H3K9me1 peptide binding; Potency, µM (highest dose often 57.1 µM), without a hit: at the highest dose activity, negative = inhibition, actives largely listed as inhibitors; actives 0.66% (n = 230,000); AID 485360; note: % is set by controls: 0 for no effect and ±100 for the full control effect; nearly all actives have a fitted effect of over 60% in size
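AlphaScreen proximity signal between nickel-chelate acceptor and streptavidin donor beads (final 10 ug/mL) reports binding of 50 nM L3MBTL1 to 75 nM biotin-H3 K9me1 peptide; complex incubated with compounds 30 min at room temperature; cefsulodin titration as control.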
* = called active by the depositor; ? = inconclusive; . = no result shown; [ ] = another dose, or the depositor's remark. Calls come from the whole dose curve; as a rule, active = well fitted curve in the direction sought with a large enough effect; inconclusive = small, poorly fitted or top-dose-only effect, or another doubt; inactive = no such curve, though single readings can be large; an effect the other way counts as inactive or inconclusive. Potency is the fitted concentration of half-maximal effect.

SMILES	Sfp PPTase inh	HP1b binding inh	G9a inh	JMJD2A Tudor inh	BAZ2B inh	L3MBTL1 inh
Cc1ccc(S(=O)(=O)N2CCN(C(=O)CN3C(=O)NC4(CCOc5ccccc54)C3=O)CC2)cc1 (centres undefined)	2%	33%	56µM*	-7%	1%	.
COc1ccc2[nH]c(C)c(CCNC(=S)Nc3ccc(C)cc3)c2c1	-2%	-23%	?	50µM*	.	.
CN(C)c1cccc(C(=O)N2CCC(c3c[nH]c4ccccc34)(c3c[nH]c4ccccc34)CC2)c1	.	-21%	?	?	?	.
CCOc1cc2[nH]c(=O)n(CCCN3CCN(c4ccc(OC)cc4)CC3)c(=O)c2cc1OCC	9%	-22%	10µM*	?	?	.
CC(C)C(=O)Nc1ccc(NC(=O)c2ccco2)cn1	2%	53%	35µM*	-7%	?	-3%
COc1ccccc1OCC(=O)NN1Cc2ccccc2C1=N	14%	35%	?	4%	-1%	.
Cc1csc2c(=O)sc(NC(=O)c3ccco3)nc12	56µM*	16%	50µM*	-6%	-1%	.
CC1Nc2nc(N(C)C)[nH]c(=O)c2NC1C (centres undefined)	-8%	61%	3.2µM*	28µM*	?	11%
O=C(NCC(c1ccco1)N1CCc2ccccc21)c1ccc([N+](=O)[O-])cc1 (centres undefined)	.	-2%	26%[2.33 µM]	-22%	-7%	-10%
O=c1c2c(nc3c(-c4ccc(Cl)cc4)c[nH]n13)CCC2	?	?	56µM*	-5%[11.4 µM]	-1%	-8%
CN(C)c1ccc(-c2nccc(NCCN3CCOCC3)n2)cc1	-7%	.	.	.	.	.
Cc1cc(C)cc(NC(=O)Cn2nnc(C(=O)NCc3ccc(F)cc3)c2N)c1	-17%	3%	0%[59 µM]	10µM*	-14%	.
O=C(O)CCC(=O)N1N=C(c2cccs2)CC1c1cn(-c2ccccc2)nc1-c1ccccc1 (centres undefined)	-5%	30%	14%	-25%	?	.
COc1ccc(S(=O)(=O)Nc2nc3ccccc3nc2Nc2cccc(C(=O)O)c2)cc1	16%	53%	45µM*	-6%	-19%[57.1 µM]	.
O=C(CSc1nc2c(c(=O)[nH]1)CCCC2)Nc1ccccc1C(F)(F)F	.	3%	-31%[59 µM]	-16%	-11%	.
COc1ccc(C(=O)NCC(=O)OCC(=O)c2cccc3ccccc23)cc1	.	5%[57 µM]	.	7%[57.1 µM]	.	.
CCOc1ccc(N=Nc2c(C)[nH]n(-c3ccccc3)c2=O)cc1	?	-6%	1%[0.501 µM]	?	?	-9%[2.29 µM]
COc1cccc(OC)c1OCCCCCCN1CCN(C)CC1	9%	41%	-5%[2.33 µM]	-14%	3%	.
Cc1c(NC(=O)c2ccc(COc3ccc4ccccc4c3)o2)c(=O)n(-c2ccccc2)n1C	-10%	1%	?	-31%	50µM*	-11%
CCOC(=O)c1cc(S(=O)(=O)N2CCN(c3cc(Cl)ccc3C)CC2)[nH]n1	.	16%[57 µM]	13µM*	?	?	.
COc1cc(NS(=O)(=O)c2cccc3nsnc23)cc(OC)c1	-6%	-10%	2µM*	45µM*	56µM*	.
CC(NC(=O)COc1cccc(Br)c1)C(=O)O (centres undefined)	22%	44%	50µM*	0%	5%	8%
COc1cc(C(=O)N/N=C(\C)c2ccccn2)cc(OC)c1OC	6%	20%	63%	-19%	-17%	.
Cc1nc(-c2ccc(F)cc2)sc1CCNC(=O)c1ccccc1C(F)(F)F	.	-1%[57 µM]	4%[59 µM]	-26%	-2%	.
CCOc1cc(/C=C2\C(=N)N3N=C(C)SC3=NC2=O)ccc1OCCOc1cccc(OC)c1	-2%	40%	11%	3%	-27%	8%
SMILES	Sfp PPTase inh	HP1b binding inh	G9a inh	JMJD2A Tudor inh	BAZ2B inh	L3MBTL1 inh
CCOC(=O)c1c(/N=C/c2cc([N+](=O)[O-])ccc2O)sc(C)c1C	40µM*	30%	?	-10%	?	-2%
COc1cccc(O)c1O	20µM*	.	.	.	.	.
Cc1nc2cc(N3CCCCC3)c(NC(=O)c3cccnc3)cc2c(=O)n1Cc1ccccc1	8%	38%	-10%[59 µM]	-3%	1%	2%
O=c1c(CCc2ccccc2)nc2cnc(Nc3ccccc3)nc2n1C[C@H]1CCCO1	20%	.	10%[0.501 µM]	.	.	.
CCOC(=O)c1cc(-c2ccc(N)cc2)sc1N	-22%	-51%	?	45µM*	32µM*	-6%
O=C(COC(=O)c1nc(Cl)c(Cl)c(Cl)c1Cl)NCc1ccccc1	.	27%	?	-26%	?	-8%
Cc1sc2nc(CSc3cccc(C(F)(F)F)c3)[nH]c(=O)c2c1C	-5%	35%	-31%	?	-3%	-11%
Cc1ccc(C)c(NC(=O)Cn2nnc(C(=O)NCc3ccccc3Cl)c2N)c1	.	35%	0%[59 µM]	-25%	-2%	.
Cc1sc2nc(CSc3nc4ccccc4s3)[nH]c(=O)c2c1C	0%	.	8.9µM*	.	?	?
CCC(=O)Nc1nnc(SCc2ccc(F)cc2)s1	11%	46%	8.9µM*	3%	1%	12%
CCOc1cc(CNc2ccc3c(c2)OCCO3)cc(Br)c1OCC	1%	-76%	.	45µM*	25µM*	?
CCCCN(CC)S(=O)(=O)c1ccc(C(=O)N(CCCN(C)C)c2nc3cc(C)cc(C)c3s2)cc1	50µM*	-22%	45µM*	?	?	-13%
O=S(=O)(c1ccccc1)c1nc(-c2ccc(F)cc2)oc1NCc1ccccc1	.	24%	-2%[59 µM]	-12%	-15%	.
Cc1[nH]c2ccccc2c1C(C[N+](=O)[O-])c1ccco1 (centres undefined)	-7%	-8%	50µM*	?	?	.
COc1ccccc1-c1ccc2ncnc(N(C)Cc3ccco3)c2c1	?	.	-41%[0.501 µM]	.	.	.
Nc1ccc(C(=O)N/N=C/c2cn(Cc3ccccc3F)c3ccccc23)cc1	-11%	9%	.	89µM*	35µM*	.
CCOC(=O)c1cc(OC(=O)c2cccc(Cl)c2)n(-c2ccccc2)n1	.	18%	-3%[59 µM]	?	-21%	.
Cc1cccc(NC(=O)C2CCCN(S(=O)(=O)c3c(C)noc3/C=C/N(C)C)C2)c1C (centres undefined)	.	23%	-2%[59 µM]	-29%	-32%	.
COCCNC(=O)c1ccc(C(=O)NCCOC)s1	13%	6%	10%[12.7 µM]	-11%	2%	2%
CCOc1cc(N2CCOCC2)c(OCC)cc1NC(=O)CSc1n[nH]c(N)n1	-1%	19%	-40%	-4%	?	-12%
